A number with no mark means an inactive call.
Each molecule was assayed on Mel-DCC-11-R (assay: cell viability relative to DMSO control (fraction of DMSO control); higher = less cytotoxic, active = 0.8 or less). Conditions: 1 µM; 120 h; vemurafenib co-treatment 0 µM.
Description: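 Same 315-drug TargetMol library at 1 µM in duplicate, 120 h, ATPlite luminescence normalised to DMSO controls, on the vemurafenib-resistant subline Mel-DCC-11-R cultured alone or with 8 µM vemurafenib co-treatment (Mel-DCC-11-R + V).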

Structure (SMILES)	cell viability
C=C1C[C@@H]2[C@H](CC[C@]3(C)C(=O)CC[C@@H]23)[C@@]2(C)C=CC(=O)C=C12 [Exemestane]	1.09
O=[As]O[As]=O (stereo not given) [Arsenic oxide (3)]	0.971
COc1cc([C@@H]2c3cc4c(cc3[C@H](O)[C@H]3COC(=O)[C@H]23)OCO4)cc(OC)c1OC [Podophyllotoxin]	0.575 (active)
COC(=O)Nc1nc2ccccc2[nH]1 [Carbendazim]	0.917
O=C(O)CCCc1ccc(N(CCCl)CCCl)cc1 [Chloroambucil]	0.906
Cn1cc(C2=C(c3cn(C4CCN(Cc5ccccn5)CC4)c4ccccc34)C(=O)NC2=O)c2ccccc21 [Enzastaurin]	1.06
NCCC(O)(P(=O)([O-])O)P(=O)([O-])O.[Na+].[Na+] [Pamidronate disodium salt]	1.02
Cc1ncc(CNC(=O)N(CCCl)N=O)c(N)n1.Cl [Nimustine Hydrochloride]	1.1
O=P1(NCCCl)OCCCN1CCCl (stereo not given) [Ifosfamide]	0.968
CCC1(c2ccc(N)cc2)CCC(=O)NC1=O (stereo not given) [Aminoglutethimide]	1.08
N[C@@H](Cc1ccc(N(CCCl)CCCl)cc1)C(=O)O [Melphalan]	1.17
C[C@]12CCC(=O)C(O)=C1CC[C@@H]1[C@@H]2CC[C@]2(C)C(=O)CC[C@@H]12 [Formestane]	0.922
CNC(=O)Oc1ccccc1OC(C)C [Propoxur]	0.827
CC(O)(CS(=O)(=O)c1ccc(F)cc1)C(=O)Nc1ccc(C#N)c(C(F)(F)F)c1 (stereo not given) [Bicalutamide]	1.02
CCC1=C[C@H]2CN3CCc4c([nH]c5ccccc45)[C@](C(=O)OC)(C2)[C@H]13 [Catharanthine]	0.906
NCCCNCCSP(=O)(O)O [Amifostine]	0.934
C[C@]12CC[C@@H]3c4ccc(OC(=O)N(CCCl)CCCl)cc4CC[C@H]3[C@@H]1CC[C@@H]2OP(=O)([O-])[O-].[Na+].[Na+] [Estramustine phosphate sodium]	1.01
Cl.N[C@@H]1C[C@H]1c1ccccc1 [Tranylcypromine (2-PCPA) hydrochloride]	0.9
O.O=P1(N(CCCl)CCCl)NCCCO1 (stereo not given) [Cyclophosphamide monohydrate]	0.857
CCCCCN(C)CCC(O)(P(=O)([O-])O)P(=O)(O)O.[Na+] [Ibandronate sodium]	0.82

Same assay, conditions: 1 µM; 120 h; vemurafenib co-treatment 8 µM

Structure (SMILES)	cell viability
C=C1C[C@@H]2[C@H](CC[C@]3(C)C(=O)CC[C@@H]23)[C@@]2(C)C=CC(=O)C=C12 [Exemestane]	1.13
O=[As]O[As]=O (stereo not given) [Arsenic oxide (3)]	0.951
COc1cc([C@@H]2c3cc4c(cc3[C@H](O)[C@H]3COC(=O)[C@H]23)OCO4)cc(OC)c1OC [Podophyllotoxin]	0.407 (active)
COC(=O)Nc1nc2ccccc2[nH]1 [Carbendazim]	1.05
O=C(O)CCCc1ccc(N(CCCl)CCCl)cc1 [Chloroambucil]	1.11
Cn1cc(C2=C(c3cn(C4CCN(Cc5ccccn5)CC4)c4ccccc34)C(=O)NC2=O)c2ccccc21 [Enzastaurin]	1.24
NCCC(O)(P(=O)([O-])O)P(=O)([O-])O.[Na+].[Na+] [Pamidronate disodium salt]	0.981
Cc1ncc(CNC(=O)N(CCCl)N=O)c(N)n1.Cl [Nimustine Hydrochloride]	0.991
O=P1(NCCCl)OCCCN1CCCl (stereo not given) [Ifosfamide]	1
CCC1(c2ccc(N)cc2)CCC(=O)NC1=O (stereo not given) [Aminoglutethimide]	1.04
N[C@@H](Cc1ccc(N(CCCl)CCCl)cc1)C(=O)O [Melphalan]	1.11
C[C@]12CCC(=O)C(O)=C1CC[C@@H]1[C@@H]2CC[C@]2(C)C(=O)CC[C@@H]12 [Formestane]	1.02
CNC(=O)Oc1ccccc1OC(C)C [Propoxur]	0.985
CC(O)(CS(=O)(=O)c1ccc(F)cc1)C(=O)Nc1ccc(C#N)c(C(F)(F)F)c1 (stereo not given) [Bicalutamide]	1.12
CCC1=C[C@H]2CN3CCc4c([nH]c5ccccc45)[C@](C(=O)OC)(C2)[C@H]13 [Catharanthine]	0.983
NCCCNCCSP(=O)(O)O [Amifostine]	1.21
C[C@]12CC[C@@H]3c4ccc(OC(=O)N(CCCl)CCCl)cc4CC[C@H]3[C@@H]1CC[C@@H]2OP(=O)([O-])[O-].[Na+].[Na+] [Estramustine phosphate sodium]	1.11
Cl.N[C@@H]1C[C@H]1c1ccccc1 [Tranylcypromine (2-PCPA) hydrochloride]	0.694 (active)
O.O=P1(N(CCCl)CCCl)NCCCO1 (stereo not given) [Cyclophosphamide monohydrate]	1.03
CCCCCN(C)CCC(O)(P(=O)([O-])O)P(=O)(O)O.[Na+] [Ibandronate sodium]	0.935

From the supplement of paper PMC12808144
